# Values joined by “and” are separate entries in the source; they are usually repeats but may differ in a detail not shown here. Identical values can stand only once. Active and inactive are the calls of the source. How the source made its calls: active means hit-call score of the fitted dose curve at least 0.9, where 1 is the maximum; inactive means score below 0.9.
# Experiments:
# [1] = read-out: Vascular cell adhesion molecule 1 (VCAM1), VCAM1 (gene 7412); assay: BSK_MyoF_VCAM1: BioMAP Diversity Plus: MyoF Assay for Vascular cell adhesion molecule 1 (VCAM1) Biomarker Activity (AID 2284231); details: primary human lung fibroblasts
# Method in brief: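 Primary human lung fibroblasts were dosed with test chemical for 24 h, then cell-surface VCAM-1 was measured by ELISA. Activity was fitted in the positive direction against DMSO as negative control and baseline.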
# [2] = read-out: Collagen I, COL1A1 (gene 1277); assay: BSK_MyoF_CollagenI: BioMAP Diversity Plus: MyoF Assay for Collagen I Biomarker Activity (AID 2284238); details: primary human lung fibroblasts
# Method in brief: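 Human lung fibroblasts were exposed to test chemical for 24 h, then Collagen I was quantified by ELISA. Activity was fitted in the increasing direction against DMSO as the negative control and baseline.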
# [3] = read-out: Collagen III, COL3A1 (gene 1281); assay: BSK_MyoF_CollagenIII: BioMAP Diversity Plus: MyoF Assay for Collagen III Biomarker Activity (AID 2284239); details: primary human lung fibroblasts
# Method in brief: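 Human lung fibroblasts were dosed with chemicals and, 24 hours later, collagen III was measured by ELISA. Activity was fitted in the positive direction against the DMSO negative-control baseline.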
# [4] = CCTE_Mundy_HCI_hNP1_Casp3_7: CCTE's Caspase-Glo 3/7 Assay in human neuroprogenitor cells for Apoptosis, Mundy Lab (AID 2284240)
# Method in brief: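 Luminescent caspase-3/7 readout, 26.5 h post-dose, in human neural progenitor cells from WA09 embryonic stem cells. Cells grew 40–44 h at 37 °C, 5% CO2 before chemical addition. Activity analysed as signal increase over DMSO baseline.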
structure (smiles),measurement,setting,value
CCCCOCCOCCOC(=O)CCCCC(=O)OCCOCCOCCCC,outcome,[1],inactive
same,outcome,[2],inactive
same,outcome,[3],inactive
C#C[C@]1(O)CC[C@H]2[C@@H]3CCc4cc(OC)ccc4[C@H]3CC[C@@]21C,outcome,[1],inactive
same,outcome,[2],inactive
same,outcome,[3],inactive
O=C(O)C(F)(F)C(F)(F)C(F)(F)C(F)(F)C(F)(F)C(F)(F)C(F)(F)C(F)(F)C(F)(F)C(F)(F)C(F)(F)C(F)(F)F,outcome,[1],inactive
same,AC50,[2],24.5 µM (active) and 18.6 µM (active)
same,outcome,[3],inactive
O=C(O)C=C(C(F)(F)F)C(F)(F)F,AC50,[1],21.8 µM (active) and 16.2 µM (active)
same,outcome,[2],inactive
same,outcome,[3],inactive
Cc1ccc(S(=O)(=O)OCC(F)(F)C(F)(F)C(F)(F)C(F)(F)C(F)(F)C(F)F)cc1,outcome,[1],inactive
same,outcome,[2],inactive
same,outcome,[3],inactive
FC(F)(F)C(F)(F)C(F)(F)C(F)(F)C(F)(F)C(F)(F)C(F)(F)I,AC50,[1],4.15 µM (active) and 4.24 µM (active)
same,AC50,[2],4.56 µM (active) and 3.16 µM (active)
same,AC50,[3],5.06 µM (active) and 4.85 µM (active)
C=CC(=O)OCC(F)(F)C(F)(F)C(F)(F)C(F)(F)C(F)(F)C(F)(F)C(F)(F)F,outcome,[1],inactive
same,outcome,[2],inactive
same,outcome,[3],inactive
O=S(=O)(OCC(F)F)C(F)(F)F,outcome,[1],inactive
same,outcome,[2],inactive
same,outcome,[3],inactive
FC(F)(F)C(F)(F)C(F)(F)C(F)(F)C(F)(F)CCI,outcome,[1],inactive
same,outcome,[2],inactive
same,outcome,[3],inactive
FC(F)(F)C(F)(F)C(F)(F)C(F)(F)C(F)(F)C(F)(F)CCS,outcome,[1],inactive
same,outcome,[2],inactive
same,outcome,[3],inactive
O=S(=O)(OCCOC(F)(F)F)C(F)(F)F,outcome,[1],inactive
same,outcome,[2],inactive
same,outcome,[3],inactive
O=C(O)C(F)(F)C(F)(F)C(F)(F)C(F)(F)C(F)(F)C(F)(F)C(F)(F)C(F)(F)C(F)(F)C(F)F,AC50,[1],21.5 µM (active) and 23.5 µM (active)
same,AC50,[2],19 µM (active) and 16.1 µM (active)
same,AC50,[3],18.7 µM (active) and 16.4 µM (active)
OCC(F)(F)C(F)(F)C(F)(F)C(F)(F)C(F)(F)C(F)F,outcome,[1],inactive
same,outcome,[2],inactive
same,outcome,[3],inactive
O=C(O)C(F)(F)C(F)(F)C(F)F,outcome,[1],inactive
same,outcome,[2],inactive
same,outcome,[3],inactive
Nc1ccc([N+](=O)[O-])cc1O,outcome,[1],inactive
same,outcome,[2],inactive
same,outcome,[3],inactive
CCN(CC)c1ccc2c(C)cc(=O)oc2c1,outcome,[1],inactive
same,outcome,[2],inactive
same,outcome,[3],inactive
C=CC(F)(F)C(F)(F)C(F)(F)C(F)(F)C(F)(F)C(F)(F)C(F)(F)C(F)(F)F,outcome,[1],inactive
same,outcome,[2],inactive
same,outcome,[3],inactive
FC1CC(F)(F)C(F)(F)C1(F)F (stereo not drawn),outcome,[1],inactive
same,outcome,[2],inactive
same,outcome,[3],inactive
O=P(O)(O)OCCC(F)(F)C(F)(F)C(F)(F)C(F)(F)C(F)(F)C(F)(F)F,outcome,[1],inactive
same,outcome,[2],inactive
same,outcome,[3],inactive
same,outcome,[4],inactive
